# Shown is part of a subset that was picked to be rich in hits.
# BLM helicase inh: qHTS Assay for Inhibitors of Bloom's syndrome helicase (BLM) | recombinant BLM DNA unwinding, fluorescence dequenching | Potency, µM (titrated, usually from 56.1 µM), for inactives: at the highest dose activity change, negative = inhibition, hits mostly inhibitors | 350,000 compounds, 0.2% hits;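 also: plate controls were vehicle for no effect and no enzyme for full effect; nearly all actives have a fitted effect of over 35% in size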
# RECQ1 inh-1: qHTS Assay for Inhibitors of RecQ-Like Dna Helicase 1 (RECQ1). ATP-dependent DNA helicase Q1 (Homo sapiens), P46063. RECQ1 DNA unwinding, red fluorescence kinetic read. Potency, µM (doses to about 57.3 µM), for inactives: top-dose activity, negative = inhibition, most hits filed as inhibitors. 240,000 compounds, 0.54% hits. AID 2549, 2010;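 also: plate controls were vehicle for no effect and no enzyme for full effect; nearly all actives have a fitted effect of over 30% in size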
# Target sequence (P46063 whole entry, looked up): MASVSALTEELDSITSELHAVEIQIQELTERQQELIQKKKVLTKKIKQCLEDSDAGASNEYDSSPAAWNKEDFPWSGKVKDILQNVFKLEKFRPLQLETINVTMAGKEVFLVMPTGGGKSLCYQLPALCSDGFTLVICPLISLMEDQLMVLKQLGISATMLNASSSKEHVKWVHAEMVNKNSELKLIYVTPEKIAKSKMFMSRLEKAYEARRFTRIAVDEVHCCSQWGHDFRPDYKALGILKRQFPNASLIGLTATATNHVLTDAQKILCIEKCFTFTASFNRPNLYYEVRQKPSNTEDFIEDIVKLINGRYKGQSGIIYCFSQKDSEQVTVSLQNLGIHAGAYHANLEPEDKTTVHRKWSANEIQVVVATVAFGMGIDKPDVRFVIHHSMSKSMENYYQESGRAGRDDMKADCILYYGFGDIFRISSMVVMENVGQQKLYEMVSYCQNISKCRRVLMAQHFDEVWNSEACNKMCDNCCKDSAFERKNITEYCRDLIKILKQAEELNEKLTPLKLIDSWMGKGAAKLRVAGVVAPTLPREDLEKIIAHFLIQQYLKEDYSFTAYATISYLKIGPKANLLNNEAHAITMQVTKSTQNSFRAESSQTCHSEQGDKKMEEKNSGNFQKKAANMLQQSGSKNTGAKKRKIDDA
#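 50 nM RECQ1T1 preincubated 15 min with compound in Tris pH 8.0 buffer with MgCl2, DTT, Tween-20 and 2.5 ug/ml poly(dI-dC); started with 200 nM TAMRA/BHQ-2 forked duplex and 2 mM ATP. Unwinding read as fluorescence (525/598 nm), two reads 2 h apart.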
# L3MBTL1 inh: qHTS Assay for the Inhibitors of L3MBTL1; Potency, µM (highest dose often 57.1 µM), inactives show top-dose activity, negative = inhibition, usual class: inhibitors; Lethal(3)malignant brain tumor-like protein 1 (Homo sapiens), Q9Y468; AlphaScreen L3MBTL1–H3K9me1 peptide binding; 230,000 compounds, 0.66% hits; also: nearly all actives have a fitted effect of over 60% in size
#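 L3MBTL1 (50 nM) pre-complexed 30 min with biotinylated H3(1-15)K9me1 peptide (75 nM), then compounds added for 30 min at room temperature; AlphaScreen streptavidin donor/nickel chelate acceptor beads (10 ug/mL final) read after 30 min dark incubation.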
# KDM4E inh: qHTS Assay for Inhibitors of Human Jumonji Domain Containing 2E (JMJD2E); Lysine-specific demethylase 4E (Homo sapiens), B2RXH2; JMJD2E catalytic domain, FDH-coupled NADH fluorescence (FDH is formaldehyde dehydrogenase); Potency, µM (titrated, usually from 57.1 µM), for inactives: at the highest dose activity change, negative = inhibition, most hits filed as inhibitors; 230,000 compounds, 1.6% hits; AID 2147, 2009; active = well fitted inhibition curve with a large enough effect, not every such curve was filed as active; inconclusive = small, poorly fitted or top-dose-only effect, or another doubt; inactive = no such curve, though single readings can be large or run the other way;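 also: 0% = wells with enzyme and -100% = buffer wells without enzyme; nearly all actives have a fitted effect of over 50% in size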
# RGS12 GoLoco inh: qHTS Assay for Inhibitors of RGS12 GoLoco Motif Activity (Red Fluorophore); Guanine nucleotide-binding protein G(i) subunit alpha-1 (Homo sapiens), P63096; Gai1:RGS12 GoLoco peptide FP, rhodamine, 10 min; Potency, µM (highest dose often 61.6 µM), inactives show top-dose activity, negative = inhibition, usual class: inhibitors; 230,000 compounds, 0.44% hits; active = well fitted inhibition curve with a large enough effect, not every such curve was filed as active; inactive = no such curve, though single readings can be large or run the other way; also: nearly all actives have a fitted effect of over 30% in size
# APE1 inh: qHTS Assay for Inhibitors of the Human Apurinic/apyrimidinic Endonuclease 1 (APE1). recombinant APE1, TAMRA/BHQ-2 abasic DNA cleavage fluorescence. Potency, µM (highest dose often 65.8 µM), inactives show top-dose activity change, negative = inhibition, hits mostly inhibitors. 350,000 compounds, 0.35% hits. AID 2517, 2012;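 also: plate controls were vehicle for no effect and reference inhibitor for full effect; nearly all actives have a fitted effect of over 55% in size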
#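 Activity was derived from the fluorescence gain between first and third kinetic reads (60 s intervals, ex 525/em 598 nm) after 50 nM THF-abasic TAMRA/BHQ-2 duplex was added to 0.75 nM APE1 preincubated 15 min with compound.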
# RECQ1 inh conf: Confirmation qHTS Assay for Inhibitors of RecQ-Like Dna Helicase 1 (RECQ1) | 610 compounds, 28% hits | Potency, µM (doses to about 229 µM), inactives show top-dose activity change, negative = inhibition, hits mostly inhibitors | shares compounds with RECQ1 inh-1 | RECQ1 helicase DNA unwinding, fluorescence; also: nearly all actives have a fitted effect of over 45% in size
# ADP FP counter: Counterscreen for RECQ1 Inhibitors: ADP Fluorescence Polarization Displacement Assay; ADP fluorescence polarization displacement counterscreen; Potency, µM (series often up to 228 µM), inactives show top-dose activity change, negative = inhibition, usual class: inhibitors; 530 compounds, 27% hits; AID 2711, 2010; shares compounds with RECQ1 inh-1; also: nearly all actives have a fitted effect of over 45% in size
# RECQ1 inh-2: Confirmation qHTS Assay for Inhibitors of RecQ-Like Dna Helicase 1 (RECQ1) - Round 2 Cherry Picks; AID 504841, 2011; shares compounds with RECQ1 inh-1; 1,100 compounds, 15% hits; recombinant RECQ1 DNA unwinding, red fluorescence; Potency, µM (top dose mostly 119 µM), inactives show at the top dose activity, negative = inhibition, usual class: inhibitors; also: nearly all actives have a fitted effect of over 50% in size
# Starred values were filed as active, the others as inactive; u = inconclusive; x = not tested or not shown; [ ] = another dose, or the depositor's remark. Unless noted, calls follow the shape of the dose curve; as a rule, active = well fitted curve in the direction sought with a large enough effect; inconclusive = small, poorly fitted or top-dose-only effect, or another doubt; inactive = no such curve, though single readings can be large; an effect the other way counts as inactive or inconclusive. Unless noted, % is scaled to controls: 0 for no effect and ±100 for the full control effect; potency is read from the fitted curve at half-maximal effect.
SMILES,BLM helicase inh,RECQ1 inh-1,L3MBTL1 inh,KDM4E inh,RGS12 GoLoco inh,APE1 inh,RECQ1 inh-2,others
COC(=O)c1sc2cccc(F)c2c1S(=O)(=O)Nc1cc(OC)cc(OC)c1,-2.6%,x,x,x,x,x,x,
O=C(O)/C(=C\c1ccccc1Cl)c1ccc(S(=O)(=O)N2CCCCC2)s1,-15.5%,3.0%,-11.1%,-3.3%,x,23.9%,x,RECQ1 inh conf=126µM*;ADP FP counter=-9.4%
COC(=O)Nc1ccc(S(=O)(=O)N2CCCC(C(=O)N3CC(C)OC(C)C3)C2)cc1 (stereo not drawn),-5.6%,-12.8%,-2.7%,0.1%,-5.9%,-2.6%,x,RECQ1 inh conf=-1.6%;ADP FP counter=12.4%
Cc1cc(-c2csc(NC(=O)c3ccc(=O)n(C)n3)n2)c(C)n1CC1CCCO1 (stereo not drawn),u,u,-3.7%,-21.7%,6.8%,-9.3%,-3.9%,
Cn1nc(C(=O)Nc2nc3ccccc3[nH]2)c2ccccc2c1=O,-15.4%,u,-3.0%,-5.8%,19.5%,1.5%,u,
CC1=CC(C)[C@@H]2COC(c3ccc(O)cc3)[C@H]1C2C (stereo partly drawn),-9.8%,x,x,x,x,-16.3%,x,
COc1ccc(C)cc1S(=O)(=O)Nc1ccncc1,-6.0%,20µM*,9.7%,0.0%,5.1%,24.0%,-6.7%,
CCOc1ccc(C(=O)Nc2cc(-c3nc4ccccc4[nH]3)ccc2Cl)cc1[N+](=O)[O-],u,u,-2.1%,-7.8%,-12.3%,u,56.2µM*,
O=C(CO)[C@@H](O)[C@H](O)[C@@H](O)CO,x,x,x,x,x,-5.6%,x,
COc1cc(/C=C2\SC(N)=NC2=O)ccc1OCC(=O)Nc1ccc(C)cc1,-16.2%,u,14.1%,-9.1%,36.5%,2.4%,u,
CC1(C(=O)O)NCCc2cc(O)c(O)cc21 (stereo not drawn),x,6.31µM*,x,x,-8.3%,5.62µM*,x,RECQ1 inh conf=u;ADP FP counter=3.16µM*
COc1ccc(-c2cc(C(=O)Nc3c(C(=O)c4ccc(Cl)cc4)oc4ccccc34)no2)cc1,-0.3%,x,x,x,x,x,x,
C=CCSc1nc(=O)n2ccc(C)cc2n1,-20.8%,1.58µM*,x,1.0%,40.2%,-4.9%,-20.7%,RECQ1 inh conf=4.6%[114 µM];ADP FP counter=-5.5%[91.9 µM]
S=C1NCN(Cc2ccco2)CN1,-2.4%,-6.5%,9.0%,1.3%,-6.0%,2.0%,x,
COc1cc(NC(=O)CSc2nc3ccccc3cc2C)c(C(=O)O)cc1OC,-2.0%,-6.1%,2.7%,u,6.5%,0.5%,x,RECQ1 inh conf=12.6%;ADP FP counter=u
CCOc1ccc(NCC(=O)N/N=C/C=C/c2ccccc2)cc1,-4.0%,-7.9%,-5.3%,-12.2%,9.1%,-5.7%,x,
Cc1ccccc1OCCCCc1c(C)n[nH]c1C,-2.6%,u,-5.6%,0.5%,4.4%,-0.8%,-13.9%,
CSc1nc(-c2cccs2)c(C#N)c(=O)[nH]1,-5.1%,-9.3%,0.7%,u,19.5%,2.3%,x,
CC(C)C(NS(=O)(=O)c1cccc2nsnc12)C(=O)N1CCn2c1nc1ccccc12 (stereo not drawn),-5.3%,1.8%,x,4.1%,7.8%,13.4%,x,RECQ1 inh conf=9.6%;ADP FP counter=u
Cc1ccc(NC(=O)CSCC#N)cc1Cl,3.8%,28.2µM*,11.1%,2.0%,-2.2%,17.6%,0.3%,
Cc1ccccc1/C=N/NC(=O)Cn1cnc([N+](=O)[O-])n1,0.6%,-4.4%,x,-2.4%,4.9%,2.8%,x,
Cc1cc(C)c(S(=O)(=O)NCc2ccc3c(c2)cc(C)n3C)c(C)c1,-14.6%,u,-9.6%,-3.8%,-5.7%,-2.6%,56.2µM*,
O=CNc1ncn[nH]1,x,x,x,x,3.1%[14.2 µM],x,x,
O=C(COc1c(Cl)cccc1Cl)NN1C(=O)CSC1=S,-6.8%,u,-17.2%,-1.8%,106.0%,-6.4%,-9.6%,
CCOC(=O)c1ccc(N2N=C(C)/C(=C/C=C/c3ccco3)C2=O)cc1,6.5%,u,31.6µM*,-21.0%,32.6%,3.8%,-3.3%,
SMILES,BLM helicase inh,RECQ1 inh-1,L3MBTL1 inh,KDM4E inh,RGS12 GoLoco inh,APE1 inh,RECQ1 inh-2,others
CCCN(CCC)C(=O)c1ccc2c(=O)n(Cc3ccco3)c(=S)[nH]c2c1,u,u,-14.7%,-22.6%,19.2%,u,-15.2%,
O=C(O[C@@H]1Cc2c(O)cc(O)cc2OC1c1ccc(O)c(O)c1)c1cc(O)c(O)c(O)c1 (stereo partly drawn),-25.9%,0.708µM*,x,7.08µM*,2.2%,0.316µM*,x,RECQ1 inh conf=2.82µM*;ADP FP counter=u
COc1ccc2c(c1)C(c1ccccc1C)CC(=O)O2 (stereo not drawn),-14.3%[120 µM],-3.3%[81.1 µM],x,x,4.0%[88.7 µM],9.2%[120 µM],x,
CCOC(=O)/C(=C\c1ccccc1)NC(=O)c1ccccc1,-2.4%,-11.3%,62.8%,-8.1%,-17.3%,3.9%,x,
CCOCCCNC(=O)c1c[nH]c2ccc(S(=O)(=O)Nc3cccc(Cl)c3C)cc2c1=O,1.1%,x,x,x,x,x,x,
CCCCNC(=O)C(CC)Sc1nnc(-c2ccc(OC)c(OC)c2)c(-c2ccc(OC)c(OC)c2)n1 (stereo not drawn),0.0%,x,x,x,x,x,x,
CN(Cc1ccccc1)C(=O)CCNS(=O)(=O)c1ccc2c(c1)oc(=O)n2C,-6.7%,35.5µM*,-24.2%,-2.2%,12.9%,u,u,
O=C(Nc1ccc(C2=NCCN2)cc1)c1ccc(C(=O)Nc2ccc(C3=NCCN3)cc2)c(Cl)c1,257.2%,56.9%,-20.1%,-18.1%,19.6%,-6.0%,x,
O=C(COc1cccnc1[N+](=O)[O-])c1ccc(Cl)s1,-24.0%,u,u,14.1µM*,73.1%,u,u,

# Source: PubChem
